Records with an inconclusive call do not appear. Activity calls are given as the source filed them.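 How the source made its calls, unless noted: active means normalized viability below 100% at a tested concentration; inactive means the rest.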
Legend:
[1] = growth inhibition of DIPG glioma cells, dose response, cell-based, JHH-DIPG-1, MIPE4.0, CellTiter-Glo, qHTS (AID 1347062; cut-off not given, nearly all actives have AC50 up to about 27 µM;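 on AC50: cells exposed to compound for two days before readout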); details: JHH-DIPG-1 viability, CellTiter-Glo ATP luminescence
[2] = growth inhibition of DIPG glioma cells, dose response, cell-based, SU-DIPG-IV, MIPE4.0, CellTiter-Glo, qHTS (AID 1347063; cut-off not given, nearly all actives have AC50 up to about 30 µM;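 further: compound exposure lasted 48 hours before the viability readout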); details: SU-DIPG-IV viability, CellTiter-Glo ATP luminescence
[3] = viability loss in pontine glioma line – cell-based, SU-DIPG-XXV, MIPE5.0, CellTiter-Glo, qHTS, dose response (AID 1347065; cut-off not given, nearly all actives have AC50 up to about 26 µM;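 further: cells exposed to compound for 48 hours before ATP readout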); details: CellTiter-Glo ATP luminescence
[4] = JHH-DIPG-1 glioma cell viability, MIPE5.0 library, CellTiter-Glo luminescence, qHTS (AID 1347067; cut-off not given, nearly all actives have AC50 up to about 26 µM;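 further: cells exposed to compound for 48 hours before readout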); details: JHH-DIPG-1 glioma viability, CellTiter-Glo ATP luminescence
[5] = SU-DIPG-XXV glioma cell viability, MIPE5.0 library, qHTS (AID 1347068; cut-off not given, nearly all actives have IC50 up to about 30 µM;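 on IC50: cells exposed to compound for 48 hours before viability readout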)
[6] = growth inhibition of DIPG glioma cells, dose response, cell-based, SU-DIPG-XIII, MIPE5.0, CellTiter-Glo, qHTS (AID 1347064; cut-off not given, nearly all actives have AC50 up to about 23 µM;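 on AC50: cells exposed to compound for 48 hours before the viability read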); details: SU-DIPG-XIII viability, CellTiter-Glo ATP luminescence
[7] = SU-DIPG-VI glioma cell viability, MIPE4.0 library, CellTiter-Glo luminescence, qHTS (AID 1347066; cut-off not given, nearly all actives have AC50 up to about 30 µM;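 further: cells exposed to compound for 48 hours before readout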); details: CellTiter-Glo ATP luminescence
[8] = sensitizers of A549 cells to miR-34 induction, primary screen, imaging, A549 dox-inducible miR-34, nuclei and caspase counts (AID 1347080;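 active means compounds whose cell count with miR-34 switched on is under 0.7 times the count with it off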); details: A549 miR-34 inducible, Hoechst nuclei count, 48 h
[9] = modifiers of HSF1 nuclear foci, imaging, Selleck Cancer Library (AID 1347162; in the data active means plate-normalised HSF1 focus index below about 0.46); details: human cells, at 10 µM; SSMD: measured here: HSF1 foci SSMD mean; cell count: measured here: cell number; plate-normalised HSF1 focus index: stronger effect = lower value
[10] = survival rescue of mitochondrial mutant cells in low glucose, primary screen, MELAS cybrids, Rieske KO mouse fibroblasts, CellTiter-Glo (AID 1508586;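 active means mean z-score across replicates of 1.96 or higher in either the MELAS or the Rieske mutant cell line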;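 further: z relative to plate mean and SD of compound and empty wells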)
[11] = ovarian cancer cell viability with rucaparib, profiling panel, oncology-focused library, rucaparib conditional (AID 1508598); details: patient-derived ovarian cancer cells, CellTiter-Glo viability, 144 h, stronger effect = lower value

COc1cc(C(=O)NC2CCN(C)CC2)ccc1Nc1ncc2c(n1)N(C1CCCC1)CCC(=O)N2C(C)C
AC50 [1]: 16.6 µM (active) | AC50 [2]: 7.43 µM (active) | AC50 [3]: 23.5 µM (active) | AC50 [4]: 23.5 µM (active) | outcome [5]: inactive

Fc1cc(-c2cccc3ncc(-c4cnn(C5CCNCC5)c4)nc23)cc(F)c1CN1CCOCC1
AC50 [1]: 20.9 µM (active) | AC50 [2]: 18.7 µM (active) | AC50 [6]: 11.8 µM (active) | AC50 [3]: 9.34 µM (active) | AC50 [7]: 23.5 µM (active) | AC50 [4]: 13.2 µM (active) | IC50 [5]: 23.5 µM (active) | fold change ([8]; stronger effect = lower value, cell number ratio, induced over uninduced): 0.713 (inactive) | fold change ([8]; measured here: relative caspase fold change +Dox/-Dox): 0.777 | cell count ([8]; measured here: total cells with miR-34 induction, stronger effect = lower value): 5860 | cell count ([8]; measured here: total cells without miR-34 induction): 8220 | SSMD [9]: -6.26 | cell count [9]: 6160 | plate-normalised HSF1 focus index [9]: 0.613 (inactive) | z-score ([10]; MELAS cybrid survival, CellTiter-Glo 48 h, stronger effect = higher value): -0.567 (inactive) | z-score ([10]; Rieske KO mouse fibroblast survival, CellTiter-Glo 72 h): -0.329 | viability ([11]; at 0.000305 µM, OCI-C5x cells, with rucaparib 10 µM, 100% = cells with rucaparib alone): 105% (inactive) | viability ([11]; at 0.000305 µM, OCI-C5x cells, without rucaparib): 114% (inactive) | viability ([11]; at 0.000305 µM, OCI-P5x cells, with rucaparib 20 µM, 100% = cells with rucaparib alone): 77.7% (active) | viability ([11]; at 0.000305 µM, OCI-P5x cells, without rucaparib): 90.5% (active) | viability ([11]; at 0.00122 µM, OCI-C5x cells, with rucaparib 10 µM, 100% = cells with rucaparib alone): 116% (inactive) | viability ([11]; at 0.00122 µM, OCI-C5x cells, without rucaparib): 118% (inactive) | viability ([11]; at 0.00122 µM, OCI-P5x cells, with rucaparib 20 µM, 100% = cells with rucaparib alone): 18.8% (active) | viability ([11]; at 0.00122 µM, OCI-P5x cells, without rucaparib): 18.7% (active) | viability ([11]; at 0.00488 µM, OCI-C5x cells, with rucaparib 10 µM, 100% = cells with rucaparib alone): 112% (inactive) | viability ([11]; at 0.00488 µM, OCI-C5x cells, without rucaparib): 114% (inactive) | viability ([11]; at 0.00488 µM, OCI-P5x cells, with rucaparib 20 µM, 100% = cells with rucaparib alone): 89.3% (active) | viability ([11]; at 0.00488 µM, OCI-P5x cells, without rucaparib): 99.1% (active) | viability ([11]; at 0.0195 µM, OCI-C5x cells, with rucaparib 10 µM, 100% = cells with rucaparib alone): 110% (inactive) | viability ([11]; at 0.0195 µM, OCI-C5x cells, without rucaparib): 112% (inactive) | viability ([11]; at 0.0195 µM, OCI-P5x cells, with rucaparib 20 µM, 100% = cells with rucaparib alone): 88.8% (active) | viability ([11]; at 0.0195 µM, OCI-P5x cells, without rucaparib): 91.6% (active) | viability ([11]; at 0.0781 µM, OCI-C5x cells, with rucaparib 10 µM, 100% = cells with rucaparib alone): 99.8% (active) | viability ([11]; at 0.0781 µM, OCI-C5x cells, without rucaparib): 115% (inactive) | viability ([11]; at 0.0781 µM, OCI-P5x cells, with rucaparib 20 µM, 100% = cells with rucaparib alone): 80.3% (active) | viability ([11]; at 0.0781 µM, OCI-P5x cells, without rucaparib): 96% (active) | viability ([11]; at 0.313 µM, OCI-C5x cells, with rucaparib 10 µM, 100% = cells with rucaparib alone): 114% (inactive) | viability ([11]; at 0.313 µM, OCI-C5x cells, without rucaparib): 120% (inactive) | viability ([11]; at 0.313 µM, OCI-P5x cells, with rucaparib 20 µM, 100% = cells with rucaparib alone): 80.6% (active) | viability ([11]; at 0.313 µM, OCI-P5x cells, without rucaparib): 89.7% (active) | viability ([11]; at 1.25 µM, OCI-C5x cells, with rucaparib 10 µM, 100% = cells with rucaparib alone): 124% (inactive) | viability ([11]; at 1.25 µM, OCI-C5x cells, without rucaparib): 115% (inactive) | viability ([11]; at 1.25 µM, OCI-P5x cells, with rucaparib 20 µM, 100% = cells with rucaparib alone): 68.6% (active) | viability ([11]; at 1.25 µM, OCI-P5x cells, without rucaparib): 80.5% (active) | viability ([11]; at 5 µM, OCI-C5x cells, with rucaparib 10 µM, 100% = cells with rucaparib alone): 29.6% (active) | viability ([11]; at 5 µM, OCI-C5x cells, without rucaparib): 15.6% (active) | viability ([11]; at 5 µM, OCI-P5x cells, with rucaparib 20 µM, 100% = cells with rucaparib alone): 17.1% (active) | viability ([11]; at 5 µM, OCI-P5x cells, without rucaparib): 20.9% (active)

CC(C)C[C@H](NC(=O)c1cc2ccccc2s1)C(=O)N1CCN(C(=O)[C@H](CO)NS(=O)(=O)c2ccc(Cl)cc2Cl)CC1
outcome [1]: inactive | AC50 [2]: 20.9 µM (active) | AC50 [3]: 20.9 µM (active) | AC50 [7]: 23.5 µM (active)

Cc1cccc(-c2nn(C(=S)Nc3ccccc3)cc2-c2ccnc3ccccc23)n1
outcome [1]: inactive | outcome [2]: inactive | outcome [6]: inactive | outcome [3]: inactive | outcome [7]: inactive | outcome [4]: inactive | outcome [5]: inactive
